# Inconclusive results are not listed. Where a call stands in place of a potency, no number is given. Activity calls are given as the source filed them. Unless noted, calls come from the whole dose curve; as a rule, active = well fitted curve in the direction sought with a large enough effect in the repeat runs; inconclusive = weak or mixed curves; inactive = no such curve, though single readings can be large; an effect the other way counts as inactive or inconclusive.
# What was measured:
# [1] = qHTS assay to identify small molecule agonists of the NFkB signaling pathway - cell viability counter screen (AID 1159515; calls by dose curve; note: nearly all actives have a fitted effect of over 55% in size; note: potency is the fitted concentration of half-maximal effect)
# Summary of the method: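 5 hr compound treatment of NFkB-bla ME-180 cells (2,000/well, seeded overnight beforehand), followed by reporter substrate for 1.5 hr. CellTiter-Glo added afterward; luminescence after 30 min RT.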
# [2] = qHTS assay to identify small molecule agonists of the endoplasmic reticulum stress response signaling pathway - cell viability counter screen (AID 1159517; calls by dose curve; note: nearly all actives have a fitted effect of over 50% in size; note: potency is the fitted concentration of half-maximal effect)
# Summary of the method: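 Cells, HeLa ESRE-bla; density, 1,500/well; dosing, 5 hr at 37 C, 5% CO2; readout, CellTiter-Glo luminescence after 30 min RT.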
# [3] = qHTS assay to identify small molecule agonists of the AP-1 signaling pathway - cell viability counter screen (AID 1159525; calls by dose curve; note: nearly all actives have a fitted effect of over 55% in size; note: potency is the fitted concentration of half-maximal effect)
# Summary of the method: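 Luminescent ATP readout (Cell Titer Glo, 30 min RT), normalised to DMSO and tetra n-octyl ammonium bromide controls. Cells were ME-180 AP-1-bla in 0.5% dialyzed FBS Opti-MEM, with a 5 h, 37 °C compound exposure.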
# [4] = qHTS assay to identify small molecule agonists of the AP-1 signaling pathway (AID 1159526; calls by dose curve)
# [5] = qHTS assay to identify small molecule antagonists of the retinoid acid receptor (RAR) signaling pathway - cell viability counter screen (AID 1159551); note: nearly all actives have a fitted effect of over 35% in size; note: potency is the fitted concentration of half-maximal effect
# Summary of the method: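 Seed C3RL4 cells; next day add compound, then retinol to 1 uM final; incubate 6 h at 37 C; add CellTiter-Glo; read luminescence after 30 min at RT.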
# [6] = qHTS assay to identify small molecule antagonists of the retinoic acid receptor (RAR) signaling pathway (AID 1159552; note: nearly all actives have a fitted effect of over 50% in size; note: potency is the fitted concentration of half-maximal effect)
# Summary of the method: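 C3RL4 RARE-luc cells, overnight plating; retinol 1 uM final added right after compound; 6 hr 37 C; luciferase read at 30 min RT.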
# [7] = qHTS assay to identify small molecule agonists of the retinoic acid receptor (RAR) signaling pathway (AID 1159553); note: potency is the fitted concentration of half-maximal effect
# Summary of the method: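 Activation of retinol signaling was monitored via a RARE luciferase reporter in C3RL4 cells. After 6 hr compound treatment at 37 C, detection reagent was added for 30 min at room temperature before luminescence reading.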
# [8] = molecular target: Luciferin 4-monooxygenase (Photinus pyralis) (UniProt P08659); test: qHTS assay to identify small molecule inhibitors of firefly luciferase (AID 1224835); note: nearly all actives have a fitted effect of over 25% in size; note: potency is the fitted concentration of half-maximal effect
# Luciferin 4-monooxygenase (Photinus pyralis), sequence (P08659 whole entry, looked up): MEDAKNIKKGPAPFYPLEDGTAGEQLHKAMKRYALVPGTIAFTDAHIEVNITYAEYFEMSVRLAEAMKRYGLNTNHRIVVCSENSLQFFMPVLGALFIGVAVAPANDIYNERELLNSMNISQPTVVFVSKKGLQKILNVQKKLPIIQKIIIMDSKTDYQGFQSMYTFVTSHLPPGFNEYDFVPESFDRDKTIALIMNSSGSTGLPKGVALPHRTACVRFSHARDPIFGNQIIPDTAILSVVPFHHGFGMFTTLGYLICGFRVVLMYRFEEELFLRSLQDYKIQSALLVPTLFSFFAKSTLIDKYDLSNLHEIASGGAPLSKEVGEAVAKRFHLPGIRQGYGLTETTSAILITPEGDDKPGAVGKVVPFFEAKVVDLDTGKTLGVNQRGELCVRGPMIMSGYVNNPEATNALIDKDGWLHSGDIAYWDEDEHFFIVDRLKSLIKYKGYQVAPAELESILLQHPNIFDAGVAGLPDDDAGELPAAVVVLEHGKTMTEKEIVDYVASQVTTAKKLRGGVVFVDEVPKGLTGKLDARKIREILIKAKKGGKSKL
# Summary of the method: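 Inhibition of purified Photinus luciferase is measured by luminescence. Substrate levels (D-luciferin, ATP) sit at their KM values. Each compound is tested in a concentration series.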
# [9] = qHTS assay to identify small molecule antagonists of the retinoid-related orphan receptor gamma (ROR-gamma) signaling pathway - cell viability counter screen (AID 1159520); note: nearly all actives have a fitted effect of over 50% in size; note: potency is the fitted concentration of half-maximal effect
# Summary of the method: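 Cytotoxicity was read from cellular ATP (CellTiter-Glo luminescence) after 16 hr at 37 C with 1 uM doxycycline induction. The inducer was added 2 hr after compound transfer to Tet-on ROR gamma CHO cells.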
# [10] = molecular target: Nuclear receptor ROR-gamma (Homo sapiens) (UniProt P51449); test: qHTS assay to identify small molecule antagonists of the retinoid-related orphan receptor gamma (ROR-gamma) signaling pathway (AID 1159521; note: nearly all actives have a fitted effect of over 50% in size; note: potency is the fitted concentration of half-maximal effect)
# Summary of the method: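 Decreased RORE-driven luciferase luminescence indicates antagonism. Tet-on RORγ CHO cells received compound, then 1 uM final doxycycline 2 h later; signal read after 16 h incubation.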
# [11] = qHTS assay to identify small molecule agonists of the RXR signaling pathway - cell viability counter screen (AID 1159529); note: nearly all actives have a fitted effect of over 50% in size; note: potency is the fitted concentration of half-maximal effect
# Summary of the method: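 In this parallel viability measure, GeneBLAzer RXR-alpha HEK 293T cells (2% charcoal-stripped FBS) were given a 5 hr preincubation, treated with compounds 16 hr at 37 C, and read by CellTiter-Glo luminescence.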
# [12] = qHTS assay to identify small molecule antagonists of the estrogen related receptor (ERR) signaling pathway - cell viability counter screen (AID 1224818);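 note: series mostly up to about 46 µM; viability measured after 17.5 h of compound exposure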
# Summary of the method: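 In the same ERR cell assay, compound-treated wells (17.5 h, 37 C) were multiplexed with a fluorogenic viability reagent, CellTiter-Fluor, read after 30 min to flag cytotoxic substances.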
# [13] = qHTS assay to identify small molecule antagonists of the estrogen related receptor signaling pathway with the pleiotropic PPARgamma coactivator (PGC) cell viability counter screen (AID 1224822; note: series mostly up to about 46 µM)
# Summary of the method: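 Compounds in DMSO, with positive and negative controls, were applied to PGC/ERR cells (2,000/well) and left 17.5 h at 37 C before CellTiter-Fluor detection.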
# [14] = qHTS assay to identify small molecule antagonists of the estrogen related receptor (ERR) signaling pathway from Tox21 library - cell viability counter screen (AID 1224834); note: nearly all actives have a fitted effect of over 30% in size; note: potency is the fitted concentration of half-maximal effect
# Summary of the method: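 CellTiter-Fluor fluorescence measured; ERR cells; 17.5 h compound incubation at 37 C; 30 min reagent step.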
# [15] = molecular target: Retinoic acid receptor RXR-alpha (Homo sapiens) (UniProt P19793); test: qHTS assay to identify small molecule agonists of the RXR signaling pathway (AID 1159527; calls by dose curve; note: nearly all actives have a fitted effect of over 35% in size)
# Retinoic acid receptor RXR-alpha (Homo sapiens), sequence (P19793 whole entry, looked up): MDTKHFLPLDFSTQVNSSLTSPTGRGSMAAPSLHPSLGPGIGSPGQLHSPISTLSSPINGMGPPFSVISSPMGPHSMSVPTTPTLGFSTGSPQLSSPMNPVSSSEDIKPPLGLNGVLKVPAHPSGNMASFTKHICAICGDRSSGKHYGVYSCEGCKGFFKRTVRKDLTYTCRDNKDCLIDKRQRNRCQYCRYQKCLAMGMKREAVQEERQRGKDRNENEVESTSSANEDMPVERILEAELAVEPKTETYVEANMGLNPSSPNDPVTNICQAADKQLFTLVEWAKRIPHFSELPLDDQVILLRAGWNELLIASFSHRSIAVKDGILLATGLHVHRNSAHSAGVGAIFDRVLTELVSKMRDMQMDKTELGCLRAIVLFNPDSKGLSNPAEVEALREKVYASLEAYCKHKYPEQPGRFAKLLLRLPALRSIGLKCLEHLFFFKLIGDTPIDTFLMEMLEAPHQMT
# Summary of the method: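 16 hr incubation of compound-treated RXR-alpha-UAS-bla HEK 293T cells (2% charcoal-stripped FBS, 37 C) preceded a 2 hr room-temperature LiveBLAzer FRET substrate step and blue/green fluorescence measurement.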
# [16] = qHTS assay to identify small molecule agonists of the estrogen related receptor (ERR) signaling pathway (AID 1224820)
# Summary of the method: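 ERR reporter cells (NTP line) plated 2,000/well, incubated 6 h at 37 C/5% CO2, then pinned with compounds in DMSO and held 18 h at 37 C. One-Glo added; luminescence read after 30 min at room temperature.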
# [17] = qHTS assay to identify small molecule agonists of the estrogen related receptor signaling pathway with the pleiotropic PPARgamma coactivator (PGC) (AID 1224823)
# Summary of the method: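 PGC/ERR reporter cells were seeded, rested 6 h at 37 C/5% CO2, then exposed to compounds in DMSO by pin transfer for 18 h at 37 C. Luciferase activity was read as luminescence after One-Glo reagent and 30 min at room temperature.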
structure (smiles),measurement,setting,value
BrC(Br)C(Br)(Br)Br,Potency,[1],inactive
same,Potency,[2],inactive
same,Potency,[3],inactive
same,Potency,[4],inactive
same,Potency,[5],inactive
same,Potency,[6],30.8 µM (active)
same,Potency,[7],inactive
same,Potency,[8],22.6 µM (active)
CCCSP(=O)(OCC)SCCC,Potency,[1],inactive
same,Potency,[9],inactive
same,Potency,[10],inactive
same,Potency,[3],inactive
same,Potency,[4],inactive
same,Potency,[11],inactive
same,Potency,[6],inactive
same,outcome,[12],inactive
same,Potency,[13],inactive
same,Potency,[14],inactive
CC1CCC(C(C)C)C(OC(=O)c2ccccc2N)C1 (stereo not given),Potency,[1],34.2 µM (active)
same,Potency,[2],43 µM (active)
same,Potency,[9],53.7 µM (active)
same,Potency,[3],38.4 µM (active)
same,Potency,[11],17.1 µM (active)
same,Potency,[8],inactive
CCOc1cc(C(C)(C)C)ccc1C1COC(c2c(F)cccc2F)=N1 (stereo not given),Potency,[1],inactive
same,Potency,[2],inactive
same,Potency,[10],33.1 µM (active)
same,Potency,[11],14.9 µM (active)
same,Potency,[5],inactive
same,Potency,[7],inactive
same,Potency,[14],inactive
same,Potency,[8],inactive
CC(=O)[O-].CC(=O)[O-].[Hg+2],Potency,[1],0.871 µM (active)
same,Potency,[2],0.776 µM (active)
same,Potency,[9],1.22 µM (active)
same,Potency,[3],3.89 µM (active)
same,Potency,[11],2.75 µM (active)
same,Potency,[5],4.33 µM (active)
same,Potency,[14],3.86 µM (active)
CCCCCCCCCCCCCC[P+](CCCCCC)(CCCCCC)CCCCCC (tested in a mixture with another compound),Potency,[1],17.4 µM (active)
same,Potency,[2],17.4 µM (active)
same,Potency,[9],15.4 µM (active)
same,Potency,[3],21.9 µM (active)
same,Potency,[11],9.77 µM (active)
same,Potency,[5],27.3 µM (active)
same,Potency,[14],24.3 µM (active)
CCCCCCCCCCCCCCC(Br)C(=O)O (stereo not given),Potency,[1],54.9 µM (active)
same,Potency,[2],38.9 µM (active)
same,Potency,[9],inactive
same,Potency,[3],inactive
same,Potency,[4],inactive
same,outcome,[15],inactive
same,Potency,[6],inactive
same,Potency,[14],inactive
c1ccc2c(c1)[nH]c1cnccc12,Potency,[1],inactive
same,Potency,[2],inactive
same,Potency,[9],inactive
same,outcome,[15],inactive
same,Potency,[11],inactive
same,Potency,[5],inactive
same,Potency,[6],inactive
same,Potency,[7],inactive
same,Potency,[14],inactive
same,Potency,[8],inactive
N#CC(Cl)Cl,Potency,[1],inactive
same,Potency,[9],inactive
same,Potency,[10],inactive
same,Potency,[3],inactive
same,Potency,[4],inactive
same,outcome,[15],inactive
same,Potency,[11],inactive
same,Potency,[5],inactive
same,Potency,[6],inactive
same,Potency,[7],47.3 µM (active)
same,Potency,[14],inactive
same,Potency,[8],inactive
Nc1ccc(Cc2ccc(N)c(Cl)c2)cc1Cl,Potency,[1],inactive
same,Potency,[2],inactive
same,Potency,[9],inactive
same,Potency,[10],inactive
CCOC(=O)CC(=O)CCl,Potency,[1],inactive
same,Potency,[2],inactive
same,Potency,[10],48.6 µM (active)
same,Potency,[3],inactive
same,Potency,[4],inactive
same,Potency,[11],inactive
same,Potency,[5],inactive
same,Potency,[14],inactive
same,Potency,[8],inactive
O=[N+]([O-])O.O=[N+]([O-])O.[Cd],Potency,[1],inactive
same,Potency,[2],inactive
same,Potency,[3],inactive
same,Potency,[11],43.6 µM (active)
same,Potency,[5],inactive
same,Potency,[14],9.69 µM (active)
Nc1ccccc1C(=O)OC/C=C/c1ccccc1,Potency,[1],inactive
same,Potency,[2],inactive
same,Potency,[9],inactive
same,Potency,[10],inactive
same,Potency,[5],inactive
same,Potency,[6],inactive
same,Potency,[8],31.8 µM (active)
CC(C)[C@H](C(=O)O[C@H](C#N)c1cccc(Oc2ccccc2)c1)c1ccc(Cl)cc1,Potency,[1],inactive
same,Potency,[2],inactive
same,Potency,[9],inactive
same,Potency,[3],inactive
same,Potency,[11],inactive
same,Potency,[5],inactive
same,Potency,[14],inactive
same,Potency,[8],inactive
C[C@H]1CC[C@@H]2[C@@H](C)[C@H]3[C@H](C[C@H]4[C@@H]5CC=C6CC(O[C@@H]7O[C@H](CO)[C@H](O)[C@H](O[C@@H]8O[C@H](CO)[C@@H](O)[C@H](O)[C@H]8O)[C@H]7O[C@H]7O[C@@H](C)[C@H](O)[C@@H](O)[C@H]7O)CC[C@]6(C)[C@H]5CC[C@]34C)N2C1 (stereo not given in full),Potency,[1],56.7 µM (active)
same,Potency,[9],28.2 µM (active)
same,Potency,[10],inactive
same,Potency,[3],20.1 µM (active)
same,Potency,[11],14.3 µM (active)
same,Potency,[5],25.1 µM (active)
same,Potency,[6],28.2 µM (active)
same,Potency,[7],inactive
same,Potency,[14],22.4 µM (active)
same,Potency,[8],inactive
CN(C)C1CSSSC1,Potency,[1],inactive
same,Potency,[2],inactive
same,Potency,[9],inactive
same,Potency,[3],inactive
same,Potency,[4],inactive
same,Potency,[11],inactive
same,Potency,[5],inactive
same,Potency,[6],inactive
same,Potency,[7],inactive
same,Potency,[14],inactive
[CH3][Hg][Cl],Potency,[1],10.9 µM (active)
same,Potency,[2],21.8 µM (active)
same,Potency,[9],4.31 µM (active)
same,Potency,[10],3.05 µM (active)
same,Potency,[11],6.15 µM (active)
same,Potency,[6],inactive
same,Potency,[14],60.9 µM (active)
same,Potency,[8],5.62 µM (active)
O=[N+]([O-])c1cc(C(F)(F)F)c(Cl)c([N+](=O)[O-])c1Cl,Potency,[1],54.9 µM (active)
same,Potency,[2],12.3 µM (active)
same,Potency,[9],27.3 µM (active)
same,Potency,[10],6.11 µM (active)
same,Potency,[11],17.4 µM (active)
same,Potency,[5],48.6 µM (active)
same,Potency,[14],54.5 µM (active)
same,Potency,[8],79.6 µM (active)
CCCN(CCC)c1c([N+](=O)[O-])cc(S(N)(=O)=O)cc1[N+](=O)[O-],Potency,[1],52.2 µM (active)
same,Potency,[2],52.2 µM (active)
same,Potency,[9],54.5 µM (active)
same,Potency,[3],43.6 µM (active)
same,Potency,[11],43.6 µM (active)
same,Potency,[5],58.1 µM (active)
same,Potency,[6],48.6 µM (active)
same,outcome,[16],inactive
same,outcome,[17],inactive
same,Potency,[14],46.2 µM (active)
same,Potency,[8],inactive
O=[N+]([O-])c1ccc2ccc3cccc4ccc1c2c34,Potency,[1],inactive
same,Potency,[2],inactive
same,Potency,[10],inactive
same,Potency,[4],inactive
same,Potency,[5],inactive
same,Potency,[6],inactive
same,Potency,[7],inactive
same,Potency,[8],inactive

# From PubChem BioAssay (Tox21)
